Screening results from PubChem.
An excerpt weighted towards active compounds, which were near 10% of everything screened.
hNpr1 antagonist: antagonists of human natriuretic peptide receptor Npr1; 1.6% of 76,000 active; P16066; Potency, µM (series often up to 46.3 µM), for the others: top-dose activity change, negative = inhibition, hits mostly inhibitors; AID 1347048; HEK293 hNpr1 GloSensor cGMP, ANP-stimulated luminescence; calls by dose curve; further: nearly all actives have a fitted effect of over 60% in size
Target sequence (P16066 whole entry, looked up): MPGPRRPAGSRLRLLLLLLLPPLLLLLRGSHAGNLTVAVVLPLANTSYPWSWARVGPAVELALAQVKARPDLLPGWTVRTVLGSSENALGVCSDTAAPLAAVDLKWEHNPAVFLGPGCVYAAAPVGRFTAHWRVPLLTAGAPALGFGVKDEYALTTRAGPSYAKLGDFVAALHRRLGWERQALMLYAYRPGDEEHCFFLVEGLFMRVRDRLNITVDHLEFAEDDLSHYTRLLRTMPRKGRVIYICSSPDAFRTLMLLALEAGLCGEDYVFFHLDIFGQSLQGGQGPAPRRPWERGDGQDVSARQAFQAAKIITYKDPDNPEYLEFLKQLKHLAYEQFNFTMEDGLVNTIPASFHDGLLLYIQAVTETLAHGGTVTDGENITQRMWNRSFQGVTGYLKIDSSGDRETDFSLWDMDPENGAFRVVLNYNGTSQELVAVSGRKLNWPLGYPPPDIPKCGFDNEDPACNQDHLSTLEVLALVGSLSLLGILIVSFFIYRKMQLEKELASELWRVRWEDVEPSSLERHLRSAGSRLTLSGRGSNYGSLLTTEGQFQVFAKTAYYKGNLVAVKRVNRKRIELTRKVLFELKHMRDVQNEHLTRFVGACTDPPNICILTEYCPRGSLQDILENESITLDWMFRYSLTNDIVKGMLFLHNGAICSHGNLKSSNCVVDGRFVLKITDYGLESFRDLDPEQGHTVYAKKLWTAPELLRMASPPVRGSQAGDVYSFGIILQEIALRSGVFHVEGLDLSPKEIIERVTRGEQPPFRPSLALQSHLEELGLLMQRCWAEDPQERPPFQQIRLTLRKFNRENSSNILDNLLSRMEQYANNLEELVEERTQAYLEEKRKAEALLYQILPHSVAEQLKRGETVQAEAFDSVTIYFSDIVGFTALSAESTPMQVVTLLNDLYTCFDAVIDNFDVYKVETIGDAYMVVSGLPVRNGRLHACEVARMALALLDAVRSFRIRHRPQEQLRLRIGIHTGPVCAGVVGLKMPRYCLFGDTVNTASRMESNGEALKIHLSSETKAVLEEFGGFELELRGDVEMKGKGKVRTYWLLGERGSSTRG
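Compound pre-incubated 30 min at room temperature on GloSensor-loaded HEK293 cells stably carrying hNpr1 and the pGS-40F cGMP biosensor. Stimulation uses hNppA at 0.1 nM final; luminescence is taken at baseline and 20 min post-agonist.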
HEK cytotox: HEK 293 cell cytotoxicity. HEK 293 viability, ATP luminescence (CellTiter-Glo), 48-72 h. Potency, µM (top dose mostly 115 µM), without a hit: at the top dose activity change, negative = cytotoxicity, actives largely listed as inhibitors. 6.6% of 94,000 active. AID 1345083; further: nearly all actives have a fitted effect of over 60% in size
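qHTS cytotoxicity; HEK 293, 250 cells/well; compound pinned; 48 or 72 hr, 37 degree Celsius, 5% CO2, 95% humidity; CellTiter-Glo, 10 min RT; luminescence (ATP).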
GPT2 inhibitor: blocks human glutamate pyruvate transaminase 2; Q8TD30; Recombinant GPT2, coupled pyruvate oxidase/HRP Amplex Red fluorescence; Potency, µM (top dose mostly 57.7 µM), without a hit: at the highest dose activity change, negative = inhibition, most hits filed as inhibitors; 0.25% of 100,000 active; AID 1671188; further: nearly all actives have a fitted effect of over 60% in size
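Fluorescence of coupled pyruvate oxidase/HRP/Amplex Red system (50uM Amplex, 30 min, dark) reports pyruvate formed by GPT2. Enzyme reaction: 10ng/uL GPT2, 2mM L-alanine, 250uM a-KG, 30 min room temperature, pH 7.5; 50uM AOA control.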
3T3 cytotox: NIH 3T3 cell cytotoxicity; NIH 3T3 viability, CellTiter-Glo ATP luminescence, 48-72 h; Potency, µM (titrated, usually from 96.7 µM), for the others: at the top dose activity change, negative = cytotoxicity, hits mostly inhibitors; 4.3% of 94,000 active; further: nearly all actives have a fitted effect of over 55% in size
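NIH 3T3 cells at 400 cells/well received 23 nL of compound by pintool and were incubated 48 or 72 h at 37 °C. Viability was read as ATP-coupled CellTiter-Glo luminescence.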
Luciferase inh: Photinus pyralis luciferase inhibition; P08659; purified P. pyralis luciferase, luminescence, biochemical; Potency, µM (top dose mostly 115 µM), most hits filed as inhibitors; 2.5% of 76,000 active; AID 1347043; further: nearly all actives have a fitted effect of over 65% in size
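Biochemical qHTS: compound (6-point titration) added to 10uM D-luciferin plus 10uM ATP in Tris acetate pH 7.5 buffer with Mg, Tween-20 and BSA, then purified enzyme at 10nM; light output imaged.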
* = called active by the depositor; i = inactive; u = inconclusive; x = not tested or not shown; [ ] = remark or other dose. Unless noted, the call rests on the fitted dose curve; in most records, active means well fitted curve in the direction sought with a large enough effect; inconclusive means small, poorly fitted or top-dose-only effect, or another doubt; inactive means no such curve, though single readings can be large; an effect the other way counts as inactive or inconclusive. On the % scale 0 is the no-effect control and ±100 the full control effect; potency means the concentration at half of the fitted maximal effect.

SMILES | hNpr1 antagonist | HEK cytotox | GPT2 inhibitor | 3T3 cytotox | Luciferase inh
O=C(COc1ccccc1)N[C@H]1CO[C@H]2[C@@H]1OC[C@@H]2Nc1nccc(-c2ccco2)n1 | -1%[70.6 µM] | u | -3%[88.5 µM] | 89µM* | i
Cc1ccsc1-c1[nH]nc2ncc(-c3ccccc3F)nc12 | -5%[70.6 µM] | 71µM* | -5%[88.5 µM] | u | i
CCCC(=O)N1Cc2ccccc2CC2(CCCN2Cc2ccncc2)C1 (centres undefined) | x | -10% | i | -8% | x
O=[S+]([O-])(CCC(F)(F)F)NC1CCN(Cc2cccc(-c3cccs3)c2)CC1 | x | u | i | 22µM* | x
COc1ccc(-c2ccnc(N[C@H]3CO[C@H]4[C@@H]3OC[C@H]4OC(=O)Nc3cccc(C(F)(F)F)c3)n2)cc1 | -19% | u | i | u | i
COc1ccccc1CNC(=O)CCC[C@H]1NC[C@@H]2C[C@H]1CN(Cc1ccccc1)C2 | 1% | -12% | u | -22% | i
COCCCNC(=O)c1cc(C2CC2)nc2c1c(C1CCCN1)nn2-c1ccccc1 (centres undefined) | x | u | i | u | x
CC(C)c1csc(CN2CC[C@@H](c3ccc4c(c3)OCO4)[C@H](O)C2)n1 | u | 22µM* | i[11.5 µM] | u | i
CCOc1ccc(CC(=O)NCCn2ccn3nc(-c4ccc(C)cc4C)cc3c2=O)cc1 | u | u | -8% | u | 25µM*
Fc1ccc2nc([C@H]3CCN(C4CCC4)C3)[nH]c2c1 | 40µM* | u | u | u | 5µM*
CN(CCCN1CCCCCC1)c1nc(-c2ccncc2)nc2c1cnn2C | 10% | u | i | 32µM* | i
COC(=O)c1cc(OC)c(O[C@@H]2O[C@@H](C)[C@H](O)[C@@H](O)[C@H]2O)c(OC)c1 | x | x | i | x | x
C#CCNC(=O)[C@@H]1Cc2c[nH]c3cccc(c23)[C@H](CC(C)C)N1 | -3%[70.6 µM] | 71µM* | i | 100µM* | i
COc1ccc(-c2noc([C@@H]3C[C@H](NCc4cccc(C#N)c4)CN3C)n2)cc1 | -28%[70.6 µM] | u | i | u | 40µM*
CO[C@@]12CC3[C@@H]([C@@H](O)[C@@H](OC(C)=O)C4[C@](C)(COC(C)=O)CCC[C@]34C)[C@@H](C)C1=CC(=O)O2 (some centres undefined) | x | x | -2%[27.3 µM] | x | x
Cc1ccc(Nc2ccnc(N3CCC(C(=O)Nc4ccccc4Cl)CC3)n2)cc1 | x | u | 0% | 40µM* | x
COc1cc(CNC2CCCCCCC2)ccc1OCC(O)CN1CCSCC1 (centres undefined) | -9% | u | i | 79µM* | i
COCCCn1c(C)cc(C(=O)N2CC(c3noc(COc4ccc(F)cc4)n3)C2)c1C | x | u | -9% | u | x
O=C(Cc1cccc(Cl)c1)N1CCC2(CC1)CC(c1cccc(C(F)(F)F)c1)=NO2 | x | 28µM* | x | u | x
Cc1cc(C(=O)N2CCN(c3ccnc4ccnn34)CC2)ccc1Cl | x | u | 0% | u | x
O=C(NCc1ccccc1Cl)c1ccc2nnc(-c3ccoc3)n2c1 | x | 112µM* | -7%[88.5 µM] | u | x
COc1ccc(NC(=O)c2ccc3c(c2)C2(CCN(C)C2)CN3CC2CC2)cc1 (centres undefined) | -5%[70.6 µM] | 50µM* | u | 25µM* | i
Cc1ccc([S+](=O)([O-])N2CCC(C(=O)N3CCC(N4CCCC4=O)CC3)CC2)cc1 | x | 4% | i | -13% | x
O=C(NC1CCCC1)NC1CCCN(c2ccc3nnc(-c4ccccc4)n3n2)C1 (centres undefined) | x | -16% | x | -18% | x
COc1ccc(C(=O)N2CCCN(c3nccc(Nc4ccc(C)cc4)n3)C2)cc1 | x | 11µM* | i | u | x
SMILES | hNpr1 antagonist | HEK cytotox | GPT2 inhibitor | 3T3 cytotox | Luciferase inh
CN1CCCC(CN(C)C(=O)c2cc(-c3cnn(CCO)c3)nc3ccccc23)C1 (centres undefined) | 0% | -27% | -3% | 2% | i
CC(=O)N1CCc2cc(S(=O)(=O)CCC(=O)N3CCCC(Cc4nncn4CC4CC4)C3)ccc21 (centres undefined) | 2% | -23% | 4% | -4% | i
Cc1ccccc1S(=O)(=O)N1CCCC(CCC(=O)Nc2ccc(F)cc2F)C1 (centres undefined) | x | u | -7% | u | x
Cc1cc(-c2cnc3n[nH]c(-c4ccccc4)c3n2)ccn1 | -18%[70.6 µM] | u | 4%[88.5 µM] | u | i
COc1cccc(C(O)c2nc(C(=O)Nc3ccc4c(c3)CC(=O)N4)c(C)o2)c1 (centres undefined) | 1%[70.6 µM] | 100µM* | 2%[88.5 µM] | u | i
Cc1ccc(NC(=O)c2ccc3nc(-c4cccc(C)n4)oc3c2)cc1 | x | u | 2%[88.5 µM] | -12%[138 µM] | x
O=C(NCc1ccccn1)c1cn2cc(-c3ccccc3)sc2n1 | x | 50µM* | 5% | u | x
COc1ccc(NC(=O)c2cn3cc(-c4cccc(OC)c4)sc3n2)cc1 | x | u | i | u | x
O=C(Nc1ccccc1F)N1CC2CCC(C1)N2Cc1cccc(-c2cccs2)c1 | x | u | -13% | u | x
O=C1Nc2ccccc2CC12CCN(Cc1ccsc1)CC2 | 0%[70.6 µM] | -2%[172 µM] | -3%[88.5 µM] | -6%[138 µM] | i
CCOc1ccc(C(=O)NC2CCN(c3cnn(CC4CC4)c(=O)c3)CC2)cc1 | -4% | -7% | i | -15% | i
Cc1ccc(-c2noc([C@@H]3C[C@@H](O)CN3CC3CC3)n2)cc1F | -5%[70.6 µM] | u | i | u | 50µM*
CC1(C)C[C@H]2C[C@@H](O)[C@H](N3CCN(c4ccc(C(F)(F)F)cn4)CC3)[C@]2(O)CO1 | x | u | i | -22%[46.1 µM] | x
CN(Cc1ccc(-c2ccccc2)cc1)S(C)(=O)=O | 1%[70.6 µM] | u | 1%[88.5 µM] | u | 14µM*
CCCCOC(=O)N1C[C@@H](CO)[C@@H]2Oc3c(C)cccc3[C@@H]21 | x | u | x | 40µM* | x
O=c1cc(C2=CCOCC2)oc2c(-c3cccc4[nH]ccc34)nccc12 | -13%[70.6 µM] | 40µM* | 2%[88.5 µM] | u | i
OCC1(Cc2ccccc2Cl)CCN(Cc2cc3ccccc3o2)CC1 | u | 18µM* | 1% | u | i
CC1(C(=O)N2CCOCC2)CN(Cc2ccccc2)Cc2ccc(Nc3ccccc3)nc21 (centres undefined) | -11% | u | u | u | i
